In PubChem BioAssay (Tox21):
Results filed as inconclusive are left out. The source made the active and inactive calls. Unless noted, the call rests on the fitted dose curve; in most records, active means well fitted curve in the direction sought with a large enough effect in the repeat runs; inconclusive means weak or mixed curves; inactive means no such curve, though single readings can be large; an effect the other way counts as inactive or inconclusive.

Key:
[1] = A CellTox Green Cytotoxicity Assay to monitor cytotoxicity in HepG2 cells - 0 hour (AID 1224882); further: on the % scale 0 is the no-effect control and ±100 the full control effect; nearly all actives have a fitted effect of over 35% in size
Summary of the method: (§1)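 HepG2 cells were seeded together with the CellTox Green dye at 600 cells/well, left 5 h at 37 C/5% CO2, then given compounds in DMSO. Fluorescence from dye bound to dead-cell DNA was read repeatedly over 40 h of treatment at 37 C.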

[2] = A CellTox Green Cytotoxicity Assay to monitor cytotoxicity in HEK293 cells - 8 hour (AID 1224884); further: on the % scale 0 is the no-effect control and ±100 the full control effect; nearly all actives have a fitted effect of over 35% in size
Summary of the method: (§2)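 HEK293 cells premixed with CellTox Green dye were seeded at 600 cells/well and left 5 h at 37 C/5% CO2 before pin transfer of 23 nL compound in DMSO. Fluorescence from dye bound to dead-cell DNA was read during 40 h treatment.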

[3] = qHTS RealTime-Glo MT Cell Viability Assay in HepG2 cells - 16 hour (AID 1224885); further: nearly all actives have a fitted effect of over 50% in size; further: potency means the concentration at half of the fitted maximal effect
Summary of the method: (§3)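 Cell number in HepG2 cultures estimated from NanoLuc luminescence generated by metabolic reduction of a prosubstrate by living cells. The homogeneous, nonlytic format allowed repeated reads at 0, 8, 16, 24, 32 and 40 h of compound exposure.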

[4] = qHTS RealTime-Glo MT Cell Viability Assay in HEK293 cells - 24 hour (AID 1224886); further: nearly all actives have a fitted effect of over 50% in size; further: potency means the concentration at half of the fitted maximal effect
Summary of the method: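 Homogeneous bioluminescent viability format in HEK293 cells (600 cells/well). Following 5 h at 37 C/5% CO2, 23 nL compound was pintooled; the signal was measured repeatedly during 40 h incubation.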

[5] = qHTS RealTime-Glo MT Cell Viability Assay in HEK293 cells - 8 hour (AID 1224887); further: nearly all actives have a fitted effect of over 50% in size; further: potency means the concentration at half of the fitted maximal effect
Summary of the method: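 HEK293 cells mixed with RealTime-Glo reagents (NanoLuc plus cell-permeant prosubstrate) at 600 cells/well, preincubated 5 h at 37 C/5% CO2, then given 23 nL compound in DMSO. Nonlytic luminescence from viable cells was read at 0, 8, 16, 24, 32 and 40 h.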

[6] = A CellTox Green Cytotoxicity Assay to monitor cytotoxicity in HEK293 cells - 16 hour (AID 1224888); further: on the % scale 0 is the no-effect control and ±100 the full control effect; nearly all actives have a fitted effect of over 35% in size
Summary of the method: as §2

[7] = qHTS RealTime-Glo MT Cell Viability Assay in HepG2 cells - 0 hour (AID 1224889); further: on the % scale 0 is the no-effect control and ±100 the full control effect; nearly all actives have a fitted effect of over 50% in size
Summary of the method: as §3

[8] = A CellTox Green Cytotoxicity Assay to monitor cytotoxicity in HepG2 cells - 8 hour (AID 1224890); further: on the % scale 0 is the no-effect control and ±100 the full control effect; nearly all actives have a fitted effect of over 45% in size
Summary of the method: as §1

[9] = qHTS assay to identify small molecule antagonists of the estrogen receptor alpha (ER-alpha) signaling pathway using the BG1 cell line in the presence of 0.1 nM 17-beta-estradiol - cell viability counter screen (AID 1259241); further: nearly all actives have a fitted effect of over 40% in size; further: potency means the concentration at half of the fitted maximal effect
Summary of the method: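 The cell line endogenously expresses full-length ER-alpha and carries four EREs driving luciferase. Cells are cultured 5 days hormone-free, treated 22 hr with compounds and 0.1 nM estradiol, then viability is read by fluorescence.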

[10] = qHTS assay to identify small molecule antagonists of the androgen receptor (AR) signaling pathway using the MDA cell line in the presence of 0.5 nM R1881 - cell viability counter screen (AID 1259242); further: on the % scale 0 is the no-effect control and ±100 the full control effect; nearly all actives have a fitted effect of over 45% in size
Summary of the method: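 MDA-kb2 cells (human breast carcinoma, stably carrying MMTV-luciferase reporter) were exposed to compounds with 0.5 nM R1881 (final) for 16 hr at 37C, 0% CO2; viability then read as live-cell protease fluorescence (CellTiter-Fluor, 30 min) in the same wells.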

[11] = target: Androgen receptor (Homo sapiens) (UniProt P10275); assay: qHTS assay to identify small molecule antagonists of the androgen receptor (AR) signaling pathway using the MDA cell line in the presence of 0.5 nM R1881 (AID 1259243); further: nearly all actives have a fitted effect of over 50% in size; further: potency means the concentration at half of the fitted maximal effect
Summary of the method: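 MDA-kb2 human breast carcinoma cells carrying an MMTV-luciferase reporter (AR- and GR-responsive) were plated, rested 5 hr at 37C, dosed with compounds, then stimulated with 0.5 nM R1881 (final) for 16 hr; luminescence was read after ONE-Glo.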

[12] = target: Estrogen receptor (Homo sapiens) (UniProt P03372); assay: qHTS assay to identify small molecule antagonists of the estrogen receptor alpha (ER-alpha) signaling pathway using the BG1 cell line in the presence of 0.1 nM 17-beta-estradiol (AID 1259244); further: nearly all actives have a fitted effect of over 50% in size; further: potency means the concentration at half of the fitted maximal effect
Summary of the method: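 VM7Luc4E2 cells (endogenous full-length ER-alpha, stable 4xERE-luciferase) were grown 5 days in phenol red-free medium with charcoal-stripped FBS, then exposed 22 h at 37C to compounds plus 0.1 nM (final) 17beta-estradiol; ONE-Glo luminescence read-out.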

[13] = qHTS assay to identify small molecule HDAC inhibitors (AID 1259364); further: top concentration of the series differs between compounds; on the % scale 0 is the no-effect control and ±100 the full control effect; nearly all actives have a fitted effect of over 45% in size
Summary of the method: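 Wild-type HCT-116 cells were plated overnight, exposed to compounds for 2 h at 37 °C, then given HDAC-Glo class I/II luminogenic reagent for 30 min at room temperature before luminescence was read.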

[14] = qHTS assay to identify small molecule HDAC inhibitors - cell viability counter screen (AID 1259365)
Summary of the method: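 Viability readout: CellTiter-Glo luminescence. Wild-type HCT-116 cells, 2hr compound treatment following overnight attachment at 37 C.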

[15] = qHTS assay to identify small molecule agonists of the sonic hedgehog signaling (Shh) pathway - cell viability counter screen (AID 1259366); further: nearly all actives have a fitted effect of over 50% in size; further: potency means the concentration at half of the fitted maximal effect
Summary of the method: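 Viability measured fluorometrically (CellTiter-Fluor, 1hr, 37C) in 3T3 Gli1-Luc reporter cells after 23hr compound exposure within a 24hr incubation at 37C/5% CO2.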

[16] = qHTS assay to identify small molecule antagonists of the sonic hedgehog signaling (Shh) pathway - cell viability counter screen (AID 1259367); further: on the % scale 0 is the no-effect control and ±100 the full control effect; nearly all actives have a fitted effect of over 55% in size
Summary of the method: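 After a 4 hr settling period, 3T3 Gli1-Luc cells were treated with DMSO-dissolved chemicals and conditioned medium, kept 24 hr at 37C in 5% CO2, and assayed for viability by CellTiter-Fluor fluorescence following 1 hr reagent incubation.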

[17] = qHTS assay to identify small molecule agonists of the sonic hedgehog signaling (Shh) pathway (AID 1259368; calls by dose curve; further: series mostly up to about 92 µM; on the % scale 0 is the no-effect control and ±100 the full control effect; nearly all actives have a fitted effect of over 15% in size)
Summary of the method: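 NIH/3T3-derived 3T3Gli1-Luc cells carrying a stably integrated Gli1 response element–firefly luciferase reporter were plated, left 4 hr at 37 C, then given compounds in DMSO for 24 hr. Luminescence was read 30 min after adding luciferase reagent.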

[18] = qHTS assay to identify small molecule antagonists of the sonic hedgehog signaling (Shh) pathway (AID 1259369; calls by dose curve; further: nearly all actives have a fitted effect of over 45% in size; further: potency means the concentration at half of the fitted maximal effect)
Summary of the method: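 NIH/3T3-derived 3T3Gli1-Luc cells with stably integrated Gli1-Luc reporter were preincubated 4hr at 37 C, then given compounds in DMSO plus Shh conditioned medium and incubated 24hr. Firefly luciferase luminescence read after 30min reagent at room temperature.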

[19] = A CellTox Green Cytotoxicity Assay to monitor cytotoxicity in HepG2 cells - 32 hour (AID 1224883)
Summary of the method: as §1

[20] = qHTS assay to identify small molecule phospholipidosis (PLD) inducers (AID 1259344; active means well fitted curve in the direction sought with a large enough effect; an effect the other way counts as inactive or inconclusive; further: on the % scale 0 is the no-effect control and ±100 the full control effect)
Summary of the method: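 HepG2 cells grown on collagen I take up LipidTOX Red while exposed to compound for 24 h; after fixation they are imaged at 20x and pit metrics are extracted.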

Chain of Androgen receptor (Homo sapiens) (P10275 whole entry, looked up): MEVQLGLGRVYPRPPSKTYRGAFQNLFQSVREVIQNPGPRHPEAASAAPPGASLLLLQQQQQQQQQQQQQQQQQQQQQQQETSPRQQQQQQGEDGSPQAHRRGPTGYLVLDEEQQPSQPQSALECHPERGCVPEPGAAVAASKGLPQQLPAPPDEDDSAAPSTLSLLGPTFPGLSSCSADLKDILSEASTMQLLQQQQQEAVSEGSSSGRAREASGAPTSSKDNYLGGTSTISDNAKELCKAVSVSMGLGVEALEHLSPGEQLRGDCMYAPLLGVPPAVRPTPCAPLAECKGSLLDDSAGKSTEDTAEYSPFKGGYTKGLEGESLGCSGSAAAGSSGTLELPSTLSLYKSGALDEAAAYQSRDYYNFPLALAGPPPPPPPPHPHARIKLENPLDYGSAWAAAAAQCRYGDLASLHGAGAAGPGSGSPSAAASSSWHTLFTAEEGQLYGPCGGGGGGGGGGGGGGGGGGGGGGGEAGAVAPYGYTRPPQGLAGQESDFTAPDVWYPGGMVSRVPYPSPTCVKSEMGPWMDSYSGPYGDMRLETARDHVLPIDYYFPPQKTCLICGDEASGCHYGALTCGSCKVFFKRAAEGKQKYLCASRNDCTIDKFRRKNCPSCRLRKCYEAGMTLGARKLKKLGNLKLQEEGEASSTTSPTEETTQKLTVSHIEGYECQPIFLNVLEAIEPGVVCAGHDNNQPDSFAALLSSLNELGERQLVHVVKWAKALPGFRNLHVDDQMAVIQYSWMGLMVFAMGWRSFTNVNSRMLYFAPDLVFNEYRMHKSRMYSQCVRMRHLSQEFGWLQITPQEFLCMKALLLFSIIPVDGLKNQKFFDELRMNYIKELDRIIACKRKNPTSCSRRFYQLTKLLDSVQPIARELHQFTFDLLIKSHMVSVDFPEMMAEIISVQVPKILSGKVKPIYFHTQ
Chain of Estrogen receptor (Homo sapiens) (P03372 whole entry, looked up): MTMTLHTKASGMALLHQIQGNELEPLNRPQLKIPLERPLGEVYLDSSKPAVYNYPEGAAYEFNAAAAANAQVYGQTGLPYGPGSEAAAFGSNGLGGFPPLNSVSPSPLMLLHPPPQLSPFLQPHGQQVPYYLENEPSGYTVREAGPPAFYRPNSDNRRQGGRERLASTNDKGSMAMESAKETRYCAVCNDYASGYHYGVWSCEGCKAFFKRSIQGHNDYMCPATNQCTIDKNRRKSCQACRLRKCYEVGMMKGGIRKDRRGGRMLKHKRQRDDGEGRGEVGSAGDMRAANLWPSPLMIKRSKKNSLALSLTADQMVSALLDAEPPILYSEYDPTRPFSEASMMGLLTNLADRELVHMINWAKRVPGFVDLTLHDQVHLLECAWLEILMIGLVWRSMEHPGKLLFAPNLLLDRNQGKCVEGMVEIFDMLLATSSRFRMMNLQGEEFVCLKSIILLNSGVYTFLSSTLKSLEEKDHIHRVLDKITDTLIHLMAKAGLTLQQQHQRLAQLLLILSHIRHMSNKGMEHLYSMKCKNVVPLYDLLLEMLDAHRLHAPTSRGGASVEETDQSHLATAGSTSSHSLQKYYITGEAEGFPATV

OCCNCc1ccccc1
inactive: Potency [1] | Potency [2] | Potency [3] | Potency [4] | Potency [5] | Potency [6] | Potency [7] | Potency [8] | Potency [9] | Potency [10] | Potency [11] | Potency [12] | Potency [13] | Potency [14] | Potency [15] | Potency [16] | outcome [17] | Potency [18]

CCCCOC(=O)CCCCCCCC(=O)OCCCC
inactive: Potency [1] | Potency [2] | Potency [3] | Potency [4] | Potency [5] | Potency [6] | Potency [7] | Potency [8] | Potency [9] | Potency [10] | Potency [13] | Potency [15] | Potency [16] | outcome [17] | Potency [18]

CNCCCN1c2ccccc2CCc2ccccc21
inactive: Potency [1] | Potency [6] | Potency [7] | Potency [8] | Potency [9] | Potency [12] | Potency [13] | Potency [14] | outcome [17]
active: Potency [19] 26.8 µM | Potency [18] 5.96 µM

COS(=O)(=O)C(F)(F)F
inactive: Potency [1] | Potency [2] | Potency [3] | Potency [4] | Potency [5] | Potency [6] | Potency [7] | Potency [8] | Potency [10] | Potency [13] | Potency [14] | outcome [17]
active: Potency [18] 14.3 µM

CC(=O)c1cccc([N+](=O)[O-])c1
inactive: Potency [1] | Potency [2] | Potency [3] | Potency [5] | Potency [7] | Potency [8] | Potency [9] | Potency [10] | Potency [12] | Potency [13] | Potency [15] | outcome [17] | Potency [18]

O=C(CS)Nc1ccccc1
inactive: Potency [1] | Potency [2] | Potency [3] | Potency [4] | Potency [5] | Potency [6] | Potency [7] | Potency [8] | Potency [9] | Potency [10] | Potency [12] | PLD induction [20] 0.942% [at 7.66 µM] | Potency [13] | Potency [15] | Potency [16] | outcome [17] | Potency [18]

COc1ccc(-c2nc3ccc(C4=NNC(=O)CC4C)cc3[nH]2)cc1 (stereo unspecified)
inactive: Potency [1] | Potency [2] | Potency [3] | Potency [6] | Potency [7] | Potency [8] | Potency [9] | Potency [10] | Potency [11] | Potency [12] | Potency [20] | Potency [14] | Potency [15] | outcome [17]
active: Potency [4] 9.52 µM | Potency [18] 8.41 µM

O=C1CCCCCCCCCCCC(=O)OCCO1
inactive: Potency [1] | Potency [2] | Potency [3] | Potency [4] | Potency [5] | Potency [6] | Potency [7] | Potency [8] | Potency [9] | Potency [10] | Potency [11] | Potency [12] | Potency [13] | Potency [14] | Potency [15] | Potency [16] | outcome [17] | Potency [18]

CC(=O)c1ccc2c(c1)N(CCCN1CCC(CCO)CC1)c1ccccc1S2
inactive: Potency [1] | Potency [6] | Potency [7] | Potency [8] | Potency [9] | Potency [12] | Potency [20] | Potency [13] | Potency [14] | outcome [17]
active: Potency [19] 23.9 µM | Potency [15] 11.9 µM | Potency [18] 11.9 µM

ClCCOCCOCCCl
inactive: Potency [1] | Potency [2] | Potency [3] | Potency [6] | Potency [7] | Potency [9] | Potency [10] | Potency [12] | Potency [13] | Potency [14] | Potency [15] | outcome [17] | Potency [18]

Cc1nn(C)c(Oc2ccccc2)c1/C=N/OCc1ccc(C(=O)OC(C)(C)C)cc1
inactive: Potency [1] | Potency [2] | Potency [3] | Potency [6] | Potency [7] | Potency [8] | Potency [13] | Potency [14] | Potency [15] | outcome [17]
active: Potency [4] 0.0049 µM | Potency [9] 0.0137 µM | Potency [11] 0.0273 µM | Potency [12] 0.0122 µM | Potency [18] 0.0273 µM

CC[N+](C)(CC)CCOC(=O)C(O)(c1ccccc1)C1CCCCC1 (stereo unspecified)
inactive: Potency [1] | Potency [2] | Potency [3] | Potency [4] | Potency [5] | Potency [6] | Potency [7] | Potency [8] | Potency [10] | Potency [12] | Potency [20] | Potency [13] | Potency [14] | Potency [15] | Potency [16] | outcome [17] | Potency [18]

CCN(CC)CCNc1ccc(CNC=O)c2sc3ccc(OC)cc3c(=O)c12
inactive: Potency [1] | Potency [2] | Potency [6] | Potency [8] | Potency [12] | Potency [13] | Potency [14] | Potency [16] | outcome [17]
active: Potency [3] 21.9 µM | Potency [4] 19.5 µM | Potency [5] 34.7 µM
